# High-throughput results from PubChem BioAssay.
# p-CIP stab down: compounds decreasing mouse p/CIP protein stability; Q05BA5; 290,000 tested, 0.01% active; AID 1984; F442A p/CIP-EGFP cells, EGFP fluorescence, 16 h; decrease of EGFP signal, % at 10 µM;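 active = EGFP signal decrease of at least 30% at 10 µM or well 3 SD below plate mean, unless failing retest; inactive = the rest, including hits failing retest or dose response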
# MPTP inh: blocks calcium-induced mitochondrial swelling | isolated mouse mitochondria, Ca2+ swelling absorbance, 30 min | inhibition, % at 10 µM | 360,000 tested, 1.4% active | AID 602449;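 active = inhibition of 50% or more, scaled per plate between neutral and stimulator controls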;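 note: 0% = DMSO wells given calcium and 100% = 1 mM EGTA wells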
# FAS TE block: FAS thioesterase (human) inhibition; recombinant FAS-TE, OMFH fluorogenic substrate, fluorescence endpoint; 360,000 tested, 0.67% active; P49327; inhibition, % at 15 µM; AID 602261;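 active = compounds whose normalised, plate-corrected inhibition of enzyme fluorescence in the single-dose primary screen is 50% or more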;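 note: 0% = DMSO with enzyme and 100% = substrate without enzyme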
# MIN6 prolif: inducers of beta-cell replication in MIN6 cells. proliferation, % at 10 µM. MIN6 cells proliferation, ATPlite luminescence, 48 h; cells starved in 0.2% serum; 100% = growth in 10% serum. 330,000 tested, 0.29% active;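 active = compounds whose signal lies at least 3.5 SD above the mean of all wells on their plate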;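 note: 0% = DMSO-treated cells in low-serum medium and 100% = 10% serum control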
# NR3A LBD binder: NR3A (human) ligand-binding domain modulation. NR3A LBD differential scanning fluorimetry, Tm shift; 0% = protein alone, 100% = glycine-bound protein. Tm shift relative to glycine control, % at 25 µM. 340,000 tested, 2.5% active;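 active = melting temperature shift of at least 10% of the positive control shift, at one fixed dose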
# FAS-TE conf: confirmation of human fatty acid synthase thioesterase inhibitors; shares compounds with FAS TE block; 2,300 tested, 45% active; inhibition, % at 15 µM; recombinant FAS-TE, OMFH fluorogenic substrate, fluorescence;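 active = compounds inhibiting the enzyme by at least 50% at 15 µM in any one of the replicates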;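 note: 0% = enzyme with DMSO only and 100% = wells lacking enzyme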
# * = called active by the depositor; . = not tested or not shown. Rows were chosen to be rich in hits. Some 4.1% of all compounds tested hit in one or more screens of this group.
SMILES,p-CIP stab down,MPTP inh,FAS TE block,MIN6 prolif,NR3A LBD binder,FAS-TE conf
COC(=O)c1cc(Cl)ccc1NCC(N)c1ccccc1 (stereo not given),.,8.5,-0.2,.,.,.
O=C(C[C@H]1C[C@H](C(=O)N2CCOCC2)[C@@]2(CCC3CCCC3)c3[nH]c4cc(-c5ccco5)ccc4c3CCN2C1=O)NCCN1CCOCC1,.,-1.0,68.8*,.,-9.6,79.6*
COc1ccc(-n2c(SCc3ccc([N+](=O)[O-])cc3)nnc2-c2ccc(C)cc2)cc1,-16.5,1.4,58.2*,-2.9,-2.5,42.3
COC(=O)[C@]12CCCCC=C1N(Cc1ccco1)C(=O)[C@H](CC(=O)NCC13CC4CC(CC(C4)C1)C3)C2,.,-2.3,9.2,.,.,.
CCC(CO)n1c(SCc2cc([N+](=O)[O-])cc3c2OCOC3)nc2ccccc2c1=O (stereo not given),-9.7,-3.9,53.6*,-1.5,-31.3,15.7
N#C/C(=C/c1ccc(N2CCCCC2)o1)C(=O)Nc1ccc2ccccc2c1,-768.4,4.4,-45.9,.,0.3,.
COc1ccc(-c2csc(N3C(=O)C4C5c6ccccc6C(c6ccccc65)[C@@H]4C3=O)n2)cc1 (stereo not given in full),-26.4,0.5,58.8*,0.0,-2.4,12.5
CCOC(=O)CN(C(=O)COc1nc(-c2ccccc2)cc(C)c1C#N)c1cccc(OC)c1,0.3,6.5,52.0*,-4.9,0.2,3.4
COc1cc2nc3n(c(=O)c2cc1OC)-c1cc2ccccc2cc1C(=O)NC3Cc1ccccc1 (stereo not given),.,3.3,52.7*,.,.,19.6
COCCCNC(=O)C[C@H]1C[C@H](C(=O)N2CCOCC2)[C@@]2(CCC3CCCC3)c3[nH]c4cc(-c5ccco5)ccc4c3CCN2C1=O,.,-1.1,59.4*,.,0.2,29.3*
COc1cc(C(=O)NC(=S)Nc2ccccc2[N+](=O)[O-])cc(OC)c1OC,-1.6,1.4,64.9*,2.9,1.5,24.6
O=C(O)CCN1C(=O)/C(=C\c2ccc(OCc3ccccc3)c(OCc3ccccc3)c2)SC1=S,-28.1,2.5,-48.6,-6.8,0.8,.
O=[N+]([O-])c1cc(-c2csc(NCCc3nc4cc(Cl)c(Cl)cc4n3CCCO)n2)ccc1Cl,.,0.7,74.7*,-7.7,-6.1,72.4*
O=C(CCCN=C1NS(=O)(=O)c2ccccc21)OCC(=O)c1ccccc1,.,-0.9,-4.5,-0.3,-3.1,.
O=S1(=O)CC(N2CCCCC2)CN1Cc1cn(Cc2ccc(F)cc2)nn1 (stereo not given),.,0.3,-14.6,.,.,.
O=C(NCc1ccccc1Cl)c1ccc2nc([C@@H]3O[C@H](CO)[C@@H](O)[C@H]3O)[nH]c2c1,.,-1.3,-9.8,.,.,.
COc1ccc(/C=C2\SC(=S)N(CCC(=O)Nc3cccc(O)c3)C2=O)cc1OC,-2.2,-1.3,0.8,0.7,1.6,.
CSc1nc2ccccc2n1Cc1cccc([N+](=O)[O-])c1,-14.5,2.5,58.6*,0.8,-2.9,29.5
COc1ccc2c(c1)c(CC(=O)Nc1ccccc1OC)c(C)n2C(=O)c1ccc(Cl)cc1,-8.4,3.3,51.6*,-5.7,-2.4,12.2
C#CCN(C[C@H]1[C@H](OC(=O)NCc2ccccc2)[C@H](OC(=O)NCc2ccccc2)C[C@H]2C(=O)N(c3ccccc3)C(=O)[C@@H]12)S(=O)(=O)c1ccc(C)cc1,.,1.5,62.1*,.,.,19.7
N#CC(C#N)=c1ccc2c(c1)N1C3=C(CCCC3)CC3CCCCC31N=2 (stereo not given),-54.3,12.4,51.3*,-3.9,-4.6,17.6
CCCCCOC(=O)C1=C(C)NC(=O)NC1c1ccc([N+](=O)[O-])cc1 (stereo not given),1.0,0.8,57.9*,-1.3,-1.0,57.3*
CC(=O)c1c(C)[nH]c(C(=O)Nc2ccc(F)c(F)c2F)c1C,-0.2,-3.1,1.5,-0.8,-1.8,.
Cc1cc(NC(=O)CSc2[nH]c(=O)cc(C(F)(F)F)c2C#N)no1,.,0.9,-1.5,-2.2,-4.5,.
Cc1ccc2c(=O)n3c(nc2c1)C(Cc1ccccc1)NC(=O)c1cc2ccccc2cc1-3 (stereo not given),.,0.0,76.4*,.,.,35.8
C[C@@H]1CN([C@H](C)CO)C(=O)c2cc(NC(=O)Nc3ccc(F)cc3)ccc2O[C@@H](C)CCCCO[C@H]1CN(C)S(=O)(=O)c1ccc(Cl)cc1,.,1.5,69.1*,.,.,34.5
